{"source": "PubChem BioAssay (EPA / NIEHS)", "note": "Inconclusive results are not listed. Calls of active or inactive are those of the source. The calls were made as follows: active = hit-call score of the fitted dose curve at least 0.9, where 1 is the maximum; inactive = score below 0.9.", "data": [{"read-out": "Cytochrome P450 2C9 (Homo sapiens) (UniProt P11712)", "assay": "CLD_CYP2C9_48hr: CellzDirect (CLD) Gene Expression Assay for xenobiotic metabolism (CYP2C9) at 48 hours (AID 2283701)", "procedure": "CLD_48hr is a cell-based, multiplexed-readout assay that uses hepatocyte, a human liver primary cell, with measurements taken at 48 hours after chemical dosing in a 96-well plate.CLD_CYP2C9_48hr is one of 16 assay component(s) measured or calculated from the CLD_48hr assay. It is designed to make measurements of mRNA induction, a form of inducible reporter, as detected with chemiluminescence signals by Quantitative Nuclease Protection Assay (qNPA) technology.Data from the assay component CLD_CYP2C9_48hr was analyzed at the endpoint, CLD_CYP2C9_48hr, in the positive analysis fitting direction relative to DMSO as the negative control and baseline of activity. Using a type of inducible reporter, gain-of-signal activity can be used to understand changes in the reporter gene as they relate to the gene CYP2C9. Furthermore, this assay endpoint can be referred to as a primary readout. To generalize the intended target to other relatable targets, this assay endpoint is annotated to the cyp intended target family, where subfamily is xenobiotic metabolism.\nHuman hepatocyte cultures were treated daily for two consecutive days with fresh dosing solutions containing appropriate concentrations of the 320 ToxCast chemicals (chemical identities were blinded to CellzDirect and other ToxCast collaborators), vehicle control (0.2% DMSO), and positive control inducers as summarized in Table 1. Due to the large number of treatment groups and chemicals examined, the ToxCast chemicals were divided into two groups (spanning two independent cultures of hepatocytes from separate donor preparations (Hu778: ToxCast plates 1 and 2; Hu776: ToxCast plates 3 and 4). Each preparation of human hepatocyte cultures was treated with respective vehicle control, medium only control, set of six positive controls/reference chemicals for the five hepatic receptor pathways, and a subset of eight of the ToxCast chemicals (indoxacarb, pyrithiobac-sodium, norflurazon, cyhalofop-butyl, methomyl, thiram, acetochlor, and propiconazole). These replicate data, coupled with internal replicates designed within the blinded ToxCast chemical library, provided additional data to evaluate interindividual differences between hepatocyte preparations and their potential impact on chemical profiles.Cell morphology and integrity were evaluated using phase-contrast microscopy as an indicator of hepatocyte cell health (Tyson & Green, 1987). Cultures for each treatment group (i.e., media, vehicle [0.2% DMSO], positive control inducers [multiple concentrations], and the ToxCast chemicals [multiple concentrations]) were observed and cell morphology was assessed relative to vehicle control cultures at each harvest time point (0, 6, 24, or 48 h). […] Images were evaluated at the conclusion of the study to assess changes in cell integrity and account for the effects of chemical exposure on uncharacteristic changes in concentration-dependent gene expression profiles. The results from these determinations of apparent cytotoxicity were annotated (yes/no) alongside the corresponding qNPA data for reference.At the conclusion of each treatment period, hepatocyte cultures (96-well) were washed with 1 volume of HBSS, lysed by addition of 25 ul ArrayPlate lysis buffer (HTG, Tucson, AZ), and 70 ul/well of Denaturation Oil, denatured by incubation at 95C for 10 min, and frozen at approximately -70C until analysis by nuclease protection assay (qNPA) (Roberts et al., 2007). For qNPA analysis, cell lysates were thawed at 50C for approximately 30 min, qNPA probes were added, and samples were incubated at 95C for 10 min to begin the detection process by denaturing the target RNA, dissociating the duplexes and secondary structure hybridization. At the conclusion of the hybridization period, S1 nuclease reagent was added to each sample to digest all nonprotected nucleotides at 50C for 60-90 min. […]", "values": [{"smiles": "CC(C)=CC1C(C(=O)OCN2C(=O)C3=C(CCCC3)C2=O)C1(C)C", "note": "(configuration not stated)", "outcome": "inactive"}, {"smiles": "CSc1nc(NC(C)C)nc(NC(C)C)n1", "outcome": "inactive"}, {"smiles": "CCCCOC(=O)[C@@H](C)Oc1ccc(Oc2ccc(C#N)cc2F)cc1", "outcome": "inactive"}, {"smiles": "CN(C)C(=O)Nc1cccc(C(F)(F)F)c1", "outcome": "inactive"}, {"smiles": "Cc1ccn2nc(S(=O)(=O)Nc3c(F)cccc3F)nc2n1", "outcome": "inactive"}, {"smiles": "CSc1nnc(C(C)(C)C)c(=O)n1N", "outcome": "inactive"}, {"smiles": "CCCSP(=O)(OCC)SCCC", "outcome": "inactive"}, {"smiles": "COc1ccc(C(=CC(=O)N2CCOCC2)c2ccc(Cl)cc2)cc1OC", "outcome": "inactive"}, {"smiles": "Cc1cc(C2CC2)nc(Nc2ccccc2)n1", "outcome": "inactive"}, {"smiles": "CCOP(=O)(OCC)Oc1cc(C)nc(C(C)C)n1", "outcome": "inactive"}, {"smiles": "CNC(=O)ON=C(SC)C(=O)N(C)C", "outcome": "inactive"}, {"smiles": "CC(C)N(C(=O)SCC(Cl)=C(Cl)Cl)C(C)C", "outcome": "inactive"}, {"smiles": "CCOP(=S)(OCC)OC(Cl)C(Cl)(Cl)Cl", "note": "(configuration not stated)", "outcome": "inactive"}, {"smiles": "CC(C)[C@H](C(=O)O[C@H](C#N)c1cccc(Oc2ccccc2)c1)c1ccc(Cl)cc1", "outcome": "inactive"}, {"smiles": "CCOP(=O)(NC(C)C)Oc1ccc(SC)c(C)c1", "note": "(configuration not stated)", "outcome": "inactive"}, {"smiles": "CC(=NC#N)N(C)Cc1ccc(Cl)nc1", "outcome": "inactive"}, {"smiles": "CCOC(=O)COc1cc(-c2nn(C)c(OC(F)F)c2Cl)c(F)cc1Cl", "outcome": "inactive"}, {"smiles": "CN1COCN(Cc2cnc(Cl)s2)C1=N[N+](=O)[O-]", "outcome": "inactive"}, {"smiles": "CCCSP(=O)(OCC)Oc1ccc(Br)cc1Cl", "note": "(configuration not stated)", "outcome": "inactive"}, {"smiles": "COc1cccc(C(=O)NN(C(=O)c2cc(C)cc(C)c2)C(C)(C)C)c1C", "outcome": "inactive"}, {"smiles": "CCC(=NOC/C=C/Cl)C1=C(O)CC(C2CCOCC2)CC1=O", "note": "(configuration not stated)", "outcome": "inactive"}, {"smiles": "COP(=O)(NC(C)=O)SC", "note": "(configuration not stated)", "outcome": "inactive"}, {"smiles": "CCOP(=S)(Oc1cnc(C(C)(C)C)nc1)OC(C)C", "note": "(configuration not stated)", "outcome": "inactive"}, {"smiles": "CCc1cccc(C)c1N(C(=O)CCl)C(C)COC", "note": "(configuration not stated)", "outcome": "inactive"}, {"smiles": "COP(=O)(OC)SCn1c(=O)oc2cc(Cl)cnc21", "outcome": "inactive"}, {"smiles": "COc1cc(OC)nc(Sc2cccc(Cl)c2C(=O)O)n1", "outcome": "inactive"}, {"smiles": "CCOP(=S)(OCC)SCCSCC", "outcome": "inactive"}, {"smiles": "CCCCSP(=O)(SCCCC)SCCCC", "outcome": "inactive"}, {"smiles": "CCc1cccc(CC)c1N(COC)C(=O)CCl", "outcome": "inactive"}, {"smiles": "CCOP(=S)(OCC)Oc1ccc2c(C)c(Cl)c(=O)oc2c1", "outcome": "inactive"}, {"smiles": "CCOP(=O)(SC(C)CC)N1CCSC1=O", "note": "(configuration not stated)", "outcome": "inactive"}, {"smiles": "CNc1cnn(-c2cccc(C(F)(F)F)c2)c(=O)c1Cl", "outcome": "inactive"}, {"smiles": "CC(COc1ccc(Oc2ccccc2)cc1)Oc1ccccn1", "note": "(configuration not stated)", "outcome": "inactive"}, {"smiles": "CON=C(C(=O)OC)c1ccccc1CON=C(C)c1cccc(C(F)(F)F)c1", "outcome": "inactive"}, {"smiles": "C#CCC1=C(C)C(OC(=O)C2C(C=C(C)C)C2(C)C)CC1=O", "note": "(configuration not stated)", "outcome": "inactive"}, {"smiles": "C#CC(C)(C)NC(=O)c1cc(Cl)cc(Cl)c1", "outcome": "inactive"}, {"smiles": "O=c1ccc(=O)[nH][nH]1", "outcome": "inactive"}]}]}
